PubChem BioAssay (NCI)
The panel holds about 83,000 compounds, 20% with a hit somewhere; the sample as a whole holds those more often.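 In brief: 96-well plates, 48 h treatment, single concentration, percent growth endpoint.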 The source made the active and inactive calls. The calls were made as follows: active = growth percent below 10; inactive = the rest.

What was measured:
Experiment in all cases: NCI-60 one-dose screen, 48 h (100 = growth as untreated, 0 = no growth, -100 = all killed)
Conditions in all cases: 10 µM unless noted
SR leukemia = system: SR leukemia
RPMI-8226 leukemia = system: RPMI-8226 leukemia
OVCAR-8 ovarian = system: OVCAR-8 ovarian
OVCAR-5 ovarian = system: OVCAR-5 ovarian
OVCAR-4 ovarian = system: OVCAR-4 ovarian
SK-OV-3 ovarian = system: SK-OV-3 ovarian
IGROV1 ovarian = system: IGROV1 ovarian
OVCAR-3 ovarian = system: OVCAR-3 ovarian
NCI/ADR-RES ovarian = system: NCI/ADR-RES ovarian

Measured: growth

CN1CCN(c2ccc(C(=O)Nc3n[nH]c4ccc(Cc5cc(F)cc(F)c5)cc34)c(NC3CCOCC3)c2)CC1
inactive: OVCAR-8 ovarian 22.6% | SK-OV-3 ovarian 20.1% | OVCAR-3 ovarian 32.8% | NCI/ADR-RES ovarian 10.8%
active: SR leukemia -28.6% | RPMI-8226 leukemia -29.6% | OVCAR-5 ovarian 1.41% | OVCAR-4 ovarian -6.27% | IGROV1 ovarian -46.1%

O=C1NC(=O)C(c2cnc3ccccn23)=C1c1cn2c3c(cc(F)cc13)CN(C(=O)N1CCCCC1)CC2
inactive: SR leukemia 10% | RPMI-8226 leukemia 60.8% | OVCAR-8 ovarian 19.7% | OVCAR-5 ovarian 102% | OVCAR-4 ovarian 38.7% | SK-OV-3 ovarian 39.4% | IGROV1 ovarian 53.3% | OVCAR-3 ovarian 52.8% | NCI/ADR-RES ovarian 74.4%

C[C@]12O[C@H](C[C@]1(O)CO)n1c3ccccc3c3c4c(c5c6ccccc6n2c5c31)CNC4=O
active: SR leukemia -14.4% | RPMI-8226 leukemia -41.3% | OVCAR-8 ovarian -32.5% | OVCAR-5 ovarian 4.92% | OVCAR-4 ovarian -23% | SK-OV-3 ovarian -46.3% | IGROV1 ovarian -26.3% | OVCAR-3 ovarian 0.931% | NCI/ADR-RES ovarian -38.1%

C[C@@]1(C(=O)Nc2ccc(F)nc2)CCCN1c1nc(Nc2cc(C3CC3)[nH]n2)c2cccn2n1
active: SR leukemia -0.827% | OVCAR-4 ovarian 0.224% | IGROV1 ovarian 1.38%
inactive: RPMI-8226 leukemia 62.1% | OVCAR-8 ovarian 38.6% | OVCAR-5 ovarian 14.7% | SK-OV-3 ovarian 18.7% | OVCAR-3 ovarian 57.4% | NCI/ADR-RES ovarian 32%

Cc1ccccc1N1C(c2ccccc2)=NNC12C=CC(=O)C=C2Cl (configuration not stated)
inactive: SR leukemia 90.6% | RPMI-8226 leukemia 109% | OVCAR-8 ovarian 96.7% | OVCAR-5 ovarian 87.8% | OVCAR-4 ovarian 117% | SK-OV-3 ovarian 90.2% | IGROV1 ovarian 100% | OVCAR-3 ovarian 118% | NCI/ADR-RES ovarian 98.7%

COc1cc(OC)c(/C=C/S(=O)(=O)Cc2ccc(OC)c(NCC(=O)O)c2)c(OC)c1
active: NCI/ADR-RES ovarian 9.1%
inactive: SR leukemia 10.7% | RPMI-8226 leukemia 25.6% | OVCAR-8 ovarian 15.4% | OVCAR-5 ovarian 49.1% | OVCAR-4 ovarian 60.1% | SK-OV-3 ovarian 15.8% | IGROV1 ovarian 22.6% | OVCAR-3 ovarian 35.9%

COc1ccc(-c2ccc3ncc4c(c3c2)n(-c2ccc(N3CCNCC3)c(C(F)(F)F)c2)c(=O)n4C)cn1
active: SR leukemia -34.6% | RPMI-8226 leukemia -46.3% | OVCAR-8 ovarian -62.9% | OVCAR-5 ovarian -80.6% | OVCAR-4 ovarian -76.9% | SK-OV-3 ovarian -83.9% | IGROV1 ovarian -79.4% | OVCAR-3 ovarian -91.1% | NCI/ADR-RES ovarian -70%

c1cc(OCCN2CCCCC2)cc(-c2n[nH]c3ccc(-c4ncn[nH]4)cc23)c1
inactive: RPMI-8226 leukemia 58.4% | OVCAR-8 ovarian 72.2% | OVCAR-5 ovarian 56.5% | OVCAR-4 ovarian 62.7% | SK-OV-3 ovarian 31.8% | IGROV1 ovarian 30.9% | OVCAR-3 ovarian 69% | NCI/ADR-RES ovarian 89.7%
active: SR leukemia 7.19%

Nc1c(C(=O)c2ccccc2)sc2nc(-c3cccs3)ccc12
active: OVCAR-3 ovarian 9.4% | NCI/ADR-RES ovarian 3.97%
inactive: SR leukemia 30.5% | RPMI-8226 leukemia 21.4% | OVCAR-8 ovarian 28.9% | OVCAR-5 ovarian 66.9% | OVCAR-4 ovarian 57.3% | SK-OV-3 ovarian 35.4% | IGROV1 ovarian 46.5%

Cc1ccc(C(=O)Nc2ccc(CN3CCN(C)CC3)c(C(F)(F)F)c2)cc1C#Cc1cnc2cccnn12
active: SR leukemia -28.2% | RPMI-8226 leukemia -45.5% | OVCAR-8 ovarian -95.8% | OVCAR-5 ovarian -81.9% | OVCAR-4 ovarian -76.2% | SK-OV-3 ovarian -94% | IGROV1 ovarian -65.5% | OVCAR-3 ovarian -95.9% | NCI/ADR-RES ovarian -49.1%

COc1cc(Nc2ncc3c(n2)-c2ccc(Cl)cc2C(c2c(F)cccc2OC)=NC3)ccc1C(=O)O
inactive: RPMI-8226 leukemia 82.7% | OVCAR-8 ovarian 68.3% | OVCAR-5 ovarian 82.4% | OVCAR-4 ovarian 78.4% | SK-OV-3 ovarian 61.6% | IGROV1 ovarian 63.3% | OVCAR-3 ovarian 72.9% | NCI/ADR-RES ovarian 64.2%
active: SR leukemia 5.63%

N[C@@H]1CCCN(c2c(/C=C3\SC(=O)NC3=O)cccc2-c2ccccc2)C1
inactive: SR leukemia 22.1% | RPMI-8226 leukemia 13% | OVCAR-8 ovarian 61.1% | OVCAR-5 ovarian 64.4% | OVCAR-4 ovarian 11.4% | SK-OV-3 ovarian 63.6% | IGROV1 ovarian 66.7% | OVCAR-3 ovarian 54.2% | NCI/ADR-RES ovarian 88.1%

C[C@@H](Oc1cc(-c2cnn(C3CCNCC3)c2)cnc1N)c1c(Cl)ccc(F)c1Cl
active: SR leukemia -35.7% | RPMI-8226 leukemia -43.3% | OVCAR-8 ovarian -27.5% | OVCAR-5 ovarian -28.7% | OVCAR-4 ovarian -23.9% | SK-OV-3 ovarian -39.4% | IGROV1 ovarian -24.5% | OVCAR-3 ovarian 6.67% | NCI/ADR-RES ovarian 2.26%

CO[C@H]1C[C@@H]2CC[C@@H](C)[C@@](O)(O2)C(=O)C(=O)N2CCCC[C@H]2C(=O)O[C@H]([C@H](C)C[C@@H]2CC[C@@H](O)[C@H](OC)C2)CC(=O)[C@H](C)/C=C(\C)[C@@H](O)[C@@H](OC)C(=O)[C@H](C)C[C@H](C)\C=C/C=C/C=C/1C
inactive: SR leukemia 11.5% | RPMI-8226 leukemia 23.8% | OVCAR-8 ovarian 38.7% | OVCAR-5 ovarian 56.6% | OVCAR-4 ovarian 22.9% | SK-OV-3 ovarian 34.3% | IGROV1 ovarian 13.8% | OVCAR-3 ovarian 47.6% | NCI/ADR-RES ovarian 49%

O=c1nc2c(-c3nc4ccccc4s3)n[nH]n2c2sc3c(c12)CCCC3
inactive: SR leukemia 90.6% | RPMI-8226 leukemia 94.3% | OVCAR-8 ovarian 94% | OVCAR-5 ovarian 120% | OVCAR-4 ovarian 115% | SK-OV-3 ovarian 92.3% | IGROV1 ovarian 101% | OVCAR-3 ovarian 95% | NCI/ADR-RES ovarian 96.9%

CCc1nc2cc(/C=C/C(=O)NO)ccc2c(=O)n1CCc1ccc(F)cc1
active: RPMI-8226 leukemia 6.42% | OVCAR-8 ovarian 5.85% | SK-OV-3 ovarian -16.3% | OVCAR-3 ovarian -13.5% | NCI/ADR-RES ovarian 4.25%
inactive: SR leukemia 10.7% | OVCAR-5 ovarian 25.7% | OVCAR-4 ovarian 25.4% | IGROV1 ovarian 28%

CN1C/C=C\CCOc2cccc(c2)-c2ccnc(n2)Nc2cccc(c2)C1
active: SR leukemia -29.1% | RPMI-8226 leukemia -42.5% | OVCAR-8 ovarian -22.4% | OVCAR-5 ovarian 6.02% | OVCAR-4 ovarian -28.5% | SK-OV-3 ovarian -17.2% | IGROV1 ovarian -44.9% | OVCAR-3 ovarian 3.03% | NCI/ADR-RES ovarian -29%

Cc1cc(C(=O)NOCCO)c(Nc2ccc(I)cc2F)n(C)c1=O
inactive: SR leukemia 71.3% | RPMI-8226 leukemia 78.8% | OVCAR-8 ovarian 67.9% | OVCAR-5 ovarian 20.3% | OVCAR-4 ovarian 71.3% | SK-OV-3 ovarian 57.3% | IGROV1 ovarian 28% | OVCAR-3 ovarian 106% | NCI/ADR-RES ovarian 76.2%

Cc1cc([C@@H](C)Nc2ccccc2C(=O)O)c2nc(N3CCOCC3)cc(=O)n2c1
active: SK-OV-3 ovarian -13.2% | IGROV1 ovarian -4.69%
inactive: SR leukemia 25% | RPMI-8226 leukemia 71.8% | OVCAR-8 ovarian 45.6% | OVCAR-5 ovarian 51.8% | OVCAR-4 ovarian 77.3% | OVCAR-3 ovarian 31.1% | NCI/ADR-RES ovarian 58.1%

Cc1oc2c(C(=O)N/N=C\c3ccc(O)cc3O)c[nH]c2c1C
inactive: RPMI-8226 leukemia 25.3% | OVCAR-8 ovarian 13.7% | OVCAR-5 ovarian 30.7% | OVCAR-4 ovarian 10.8% | SK-OV-3 ovarian 20.6% | IGROV1 ovarian 24.1%
active: SR leukemia 8.4% | OVCAR-3 ovarian -16% | NCI/ADR-RES ovarian 1.19%

C/C(=N\NC(=O)Cn1c(-c2ccc(S(C)(=O)=O)cc2)nc2ccccc21)c1ccc(Cl)cc1
inactive: SR leukemia 87.9% | RPMI-8226 leukemia 87.1% | OVCAR-8 ovarian 80.9% | OVCAR-5 ovarian 106% | OVCAR-4 ovarian 100% | SK-OV-3 ovarian 94.9% | IGROV1 ovarian 92.6% | OVCAR-3 ovarian 96.6% | NCI/ADR-RES ovarian 103%

O=C(Nc1cccc(Cl)c1)Nc1ncc(CCNc2ncnc3ccsc23)s1
inactive: SR leukemia 19.3% | OVCAR-5 ovarian 64.6% | OVCAR-4 ovarian 24.6% | SK-OV-3 ovarian 47.5% | IGROV1 ovarian 36% | OVCAR-3 ovarian 38.3%
active: RPMI-8226 leukemia 7.45% | OVCAR-8 ovarian 1.53% | NCI/ADR-RES ovarian 9.39%

C=CCn1c(=O)c2cnc(Nc3ccc(N4CCN(C)CC4)cc3)nc2n1-c1cccc(C(C)(C)O)n1
inactive: RPMI-8226 leukemia 10.1% | OVCAR-5 ovarian 25.1% | OVCAR-4 ovarian 20.2% | NCI/ADR-RES ovarian 25.1%
active: SR leukemia 4.58% | OVCAR-8 ovarian 8.75% | SK-OV-3 ovarian -1.76% | IGROV1 ovarian 3.06% | OVCAR-3 ovarian -8.58%

COC(=O)N[C@@H](C)CNc1nccc(-c2cn(C(C)C)nc2-c2cc(Cl)cc(NS(C)(=O)=O)c2F)n1
inactive: SR leukemia 51.7% | RPMI-8226 leukemia 113% | OVCAR-8 ovarian 72.5% | OVCAR-5 ovarian 42.9% | OVCAR-4 ovarian 71.4% | SK-OV-3 ovarian 22.8% | IGROV1 ovarian 42.2% | OVCAR-3 ovarian 87% | NCI/ADR-RES ovarian 96.8%

C[C@@H](Oc1cc(C(=O)Nc2ccc(C(=O)N3CCN(C)CC3)cc2)nnc1N)c1c(Cl)ccc(F)c1Cl
active: SR leukemia 0.634%
inactive: RPMI-8226 leukemia 36.7% | OVCAR-8 ovarian 63.1% | OVCAR-5 ovarian 75.3% | OVCAR-4 ovarian 78.2% | SK-OV-3 ovarian 66.9% | IGROV1 ovarian 86% | OVCAR-3 ovarian 91.6% | NCI/ADR-RES ovarian 76.5%

CN1CCC(COc2cnc(-c3cccc(Cn4nc(-c5cccc(C#N)c5)ccc4=O)c3)nc2)CC1
inactive: RPMI-8226 leukemia 50.8% | OVCAR-8 ovarian 59.9% | OVCAR-5 ovarian 78.9% | OVCAR-4 ovarian 75.4% | SK-OV-3 ovarian 70.3% | IGROV1 ovarian 73.3% | OVCAR-3 ovarian 81.7% | NCI/ADR-RES ovarian 82.2%
active: SR leukemia -9.84%

C=CC(=O)Nc1cc2c(Nc3ccc(F)c(Cl)c3)ncnc2cc1OCCCN1CCOCC1
inactive: OVCAR-5 ovarian 35.6% | OVCAR-3 ovarian 14.7% | NCI/ADR-RES ovarian 13.8%
active: SR leukemia -8.22% | RPMI-8226 leukemia -9.72% | OVCAR-8 ovarian -17.6% | OVCAR-4 ovarian 8.1% | SK-OV-3 ovarian -16.3% | IGROV1 ovarian -67.5%

CCN1CCN(c2cc(C)nc(N(CCCNc3ccnc4cc(Cl)ccc34)Cc3cccs3)n2)CC1
active: SR leukemia -34% | RPMI-8226 leukemia -33.6% | OVCAR-3 ovarian -2.11%
inactive: OVCAR-8 ovarian 15.7% | OVCAR-5 ovarian 69.8% | OVCAR-4 ovarian 30.4% | SK-OV-3 ovarian 65.5% | IGROV1 ovarian 10.3% | NCI/ADR-RES ovarian 28.5%
